# Compound activity as filed in PubChem.
# Bead autofluor – counter-screen for toxin protease inhibitors: compound fluorescence; fluorescence intensity (no concentration beside the values); hit rate 3.1% among 360,000; AID 624483; compound autofluorescence counterscreen, microsphere flow cytometry; hits give high values; in the data active = fluorescence intensity above about 16000; inconclusive = no clear call, values can overlap the other calls
# VHR inh abs – inhibitors of human VHR1 phosphatase (DUSP3); recombinant VHR phosphatase, pNPP absorbance; inhibition, % at 13.3 µM; hit rate 0.52% among 290,000; AID 1654; in the data active = inhibition above about 50%
# Target sequence (P51452 whole entry, looked up): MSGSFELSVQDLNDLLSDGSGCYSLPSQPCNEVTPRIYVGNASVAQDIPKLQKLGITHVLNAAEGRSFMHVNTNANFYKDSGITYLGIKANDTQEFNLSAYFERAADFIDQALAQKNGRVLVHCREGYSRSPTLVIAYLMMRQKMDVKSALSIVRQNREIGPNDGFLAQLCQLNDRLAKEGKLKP
# BoNT-F LC inh – BoNT F light chain protease inhibition | hit rate 0.22% among 360,000 | AID 588497 | inhibition, % at 10 µM | Multiplex microsphere protease cleavage assay, flow cytometry; in the data active = inhibition above about 35%, passing the limit was not always enough; inconclusive = no clear call, values can overlap the other calls; note: plate controls were buffer without enzyme for full effect and enzyme alone for no effect
# MazF activator – activators of E. coli MazEF toxin-antitoxin RNase. activation, % at 20 µM. hit rate 0.32% among 350,000. FAM/BHQ RNA-DNA oligo cleavage fluorescence, 5 h. AID 504720. P0AE70; in the data active = activation above about 50%
# Target sequence (P0AE70 whole entry, looked up): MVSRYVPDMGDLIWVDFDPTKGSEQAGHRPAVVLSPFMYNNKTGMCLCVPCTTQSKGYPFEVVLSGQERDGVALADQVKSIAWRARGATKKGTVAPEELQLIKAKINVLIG
# BoNT A protease – inhibitors of Botulinum neurotoxin A light chain protease | multiplex microsphere protease substrate cleavage, flow cytometry | inhibition, % at 10 µM | hit rate 0.17% among 360,000 | AID 588499; note: plate controls were buffer without enzyme for full effect and enzyme alone for no effect
# Anthrax LF inh2 – anthrax lethal factor protease inhibition | P15917 | multiplex microsphere protease cleavage assay, LF | inhibition, % at 10 µM | hit rate 0.12% among 360,000; note: plate controls were buffer without enzyme for full effect and enzyme alone for no effect
# An asterisk follows results filed as active; ? = inconclusive; . = no result shown. This is a sample that favours compounds with a hit; in the whole collection about 4.1% have one here. Cut-off read from the data, not from the text of the source, unless noted: active = inhibition above about 30%; inconclusive = no clear call, values can overlap the other calls; inactive = below that.
SMILES,Bead autofluor,VHR inh abs,BoNT-F LC inh,MazF activator,BoNT A protease,Anthrax LF inh2
COc1ccc(C2N=C(Nc3ccc(C)cc3)Nc3nc(C)cc(=O)n32)cc1 (configuration not stated),3770,18.7,1.8,4.0,-0.8,-2.1
Cc1ccccc1-c1nc(CN2CCC(C(=O)NCCCN3CCCC3)CC2)c(C)o1,17690*,2.0,-7.8,8.0,-2.2,-5.6
Cc1ccc2c(=O)n3c(nc2c1)C(Cc1ccc(O)cc1)NC(=O)c1cccnc1-3 (configuration not stated),3852,.,4.4,7.5,-0.2,2.6
CC1(C)C(=O)Nc2ccccc2N1C(=O)COC(=O)Cc1ccc(Cl)c(Cl)c1,3869,.,-4.3,3.7,-0.1,-2.6
O=C(NCCc1ccccc1Cl)C1CCC(=O)N(C2CCCCCC2)C1 (configuration not stated),4182,22.8,5.6,-2.0,0.3,-0.7
CC(C)CC(=O)Nc1ccc(C(=O)COC(=O)C2=COCCO2)cc1,.,.,.,2.9,.,.
CCCN1C(=O)C(=O)c2cc(Cl)ccc21,3888,.,2.0,-0.6,-0.6,-8.1
COc1ccc(-n2cc(C(=O)O)c3ccccc3c2=O)cc1,16517*,40.9,-2.9,-2.7,-0.6,-0.6
CCOc1cc(CNCCc2ccc(S(N)(=O)=O)cc2)cc(Cl)c1OCc1ccccc1,11121,21.3,-27.7,-7.3,-1.6,-6.6
O=C(Nc1ccc2c(c1)OCCO2)c1cccc(S(=O)(=O)N2CCCCC2)c1,21092*,-3.8,-2.6,11.6,?,-4.5
CCN(CC)C(=O)CSc1nc2cc3c(cc2c(=O)n1CCCC(=O)NCc1ccc(OC)cc1)OCO3,3718,-9.6,-6.2,7.4,0.3,0.7
Cc1cccc(C(=O)Nc2cc(OCc3cccc(F)c3)c(Cl)cc2Cl)c1,19656*,1.8,0.6,-3.2,?,-0.4
Cc1ccc(NC(=O)COc2ccc(S(=O)(=O)N3CCOCC3)cc2)cc1,22684*,15.2,2.7,-13.5,0.8,-2.0
CCc1ccc(N/C(SC)=C(/C#N)C(N)=O)cc1,11041,17.8,-4.4,-8.8,-0.3,-2.0
O=C1C2C3c4ccccc4C(c4ccccc43)C2C(=O)N1/N=C/c1cccc(O)c1 (configuration not stated),17348*,9.7,-3.7,5.5,-1.8,-2.8
Cc1ccc2c(Cl)c(C(=O)N/N=C/c3cccn3C)sc2c1,2086,19.2,2.2,71.5*,-0.8,1.2
COc1ccc(CCNCc2ccccn2)cc1OC,16567*,8.5,-3.0,0.5,-1.8,-4.5
COc1ccccc1N1CCN(c2nc3c(C)cccn3c(=O)c2C=O)CC1,20185*,20.5,2.3,1.6,?,-1.3
CCN(C(=O)Cn1cnc2ccccc2c1=O)C1CCS(=O)(=O)C1 (configuration not stated),5787,.,-4.3,1.0,-9.0,-2.7
CC(C)OC(=O)CCC(=O)Nc1nc2ccccc2s1,11452,51.9*,-3.5,2.3,0.3,-1.1
COc1ccc(CN(C(=O)CN2C(=O)c3ccccc3S2(=O)=O)C(C(=O)NCC2CCCO2)c2ccco2)cc1 (configuration not stated),3887,42.9,5.1,-4.8,-0.2,-2.8
Cc1ccc(/C(N)=N/OC(=O)N2c3ccccc3Sc3ccccc32)cc1,3427,.,-18.0,-1.7,-1.1,-3.8
CCC(=Nc1ccc2c(c1)CCC2)c1c(O)n(C2CCCCC2)c(=O)[nH]c1=O,22000*,17.0,-0.5,-13.5,?,-0.3
CC(C)(Oc1ccc(Cl)cc1)C(=O)OCC(=O)Nc1ncc(Cl)cc1Cl,22776*,16.4,-0.6,-1.9,0.4,-4.9
CC1(C(=O)NCC2CC2)CCN1C(=O)C1(c2ccc(Cl)cc2)CC1 (configuration not stated),2810,.,-6.6,.,0.5,3.6
SMILES,Bead autofluor,VHR inh abs,BoNT-F LC inh,MazF activator,BoNT A protease,Anthrax LF inh2
COC(=O)c1c(C)[nH]c(C(=O)OCc2csc(CC(=O)Nc3ccccc3C)n2)c1C,3621,.,-0.9,-17.2,0.2,-5.1
CC(NC(=O)c1cccc(Cn2cc([N+](=O)[O-])cn2)c1)c1ccc(C(C)(C)C)cc1 (configuration not stated),19892*,-21.2,-3.2,0.2,-0.9,0.4
CNC(=O)C1(C)CCN1C(=O)Cc1ccc(C(C)C)cc1 (configuration not stated),3428,.,1.2,.,-0.1,4.2
CC(=O)Nc1ccc(S(=O)(=O)NCC(=O)OCC(=O)NCc2ccco2)cc1,5935,.,-0.8,-1.9,-2.1,4.0
Cc1nc2c(oc3ccccc32)c(=O)o1,16908*,3.6,-2.6,10.1,-0.2,-2.9
COCCN(C(=O)c1ccc(C)c(S(=O)(=O)N2CCOCC2)c1)c1c(N)n(CC(C)C)c(=O)[nH]c1=O,4065,.,-8.1,6.7,-0.3,-2.7
CC(O)(CS(=O)(=O)Cc1ccccc1)C(=O)Nc1cccc(C(F)(F)F)c1 (configuration not stated),20560*,26.9,1.1,0.6,0.7,0.2
Cc1nn(C)c(C)c1S(=O)(=O)N(CC(=O)NCCCN1CCC(C)CC1)c1ccc(C(C)C)cc1,4467,55.6*,2.9,0.3,-0.2,-0.2
CC(C)C(=O)Nc1nnc(Cc2c[nH]c3ccccc23)s1,4038,29.0,?,4.0,-0.9,-17.5
CC(C)NC(=O)Cn1cc(C(=O)c2ccccc2)c2ccccc21,.,10.7,.,-16.2,.,.
COC(=O)CN1C(=O)S/C(=C/c2ccc(N3CCCCC3)o2)C1=O,12897,-2.8,-2.0,386.0*,-0.2,-8.9
Cn1cnnc1SCC(=O)NCCc1ccccc1,23752*,16.6,-6.5,-2.4,-3.4,-3.3
COc1cccc(N2C(=O)NC(=O)C3(Cc4cc(C)ccc4N(C)C3)C2=O)c1 (configuration not stated),2993,33.7,-8.3,-2.2,-0.2,-1.1
O=C(NCc1cccc(Cl)c1)C1Cc2c(-c3ccccc3Oc3ccccc3)ccnc2O1 (configuration not stated),2993,.,-4.2,.,-0.5,-5.6
N#Cc1nc(Cc2cccc3ccccc23)oc1NCc1ccco1,22710*,27.9,-0.8,-3.4,1.2,-12.9
COc1cccc(CNC(=O)[C@@H]2CCCN2C(=O)[C@H]2CCCCN2C(=O)c2ccccc2C)c1,6218,.,-3.0,.,-1.1,-9.2
O=C(Cc1coc2ccc3ccccc3c12)NCc1ccccc1,20707*,9.9,-2.6,-1.1,-2.1,-1.3
Cn1c(SCCOc2ccccc2Cl)nnc1-c1cccs1,22281*,-13.9,-1.1,-6.4,1.8,-0.4
CCOCC(=O)Nc1nc2ccccc2s1,2929,-1.0,2.7,0.5,0.5,-5.0
Cc1ccc(-n2c(-c3ccncc3)nnc2-c2ccco2)cc1,3557,24.0,0.6,9.6,0.9,1.0
[O-]/[N+](=C/c1ccccc1)c1ccccc1,2892,.,-1.0,5.7,1.1,0.4
O=C(c1ccccc1)N1CCC(c2nc(-c3ccc(S(=O)(=O)NCC4CCCO4)cc3)no2)CC1 (configuration not stated),?,-6.1,1.4,-1.1,-0.6,-0.8
COC(=O)c1ccccc1N=Nc1c(C)n[nH]c1C,3621,-6.5,?,6.2,?,8.6
Cc1ccc(S(=O)(=O)N2[C@@H](c3ccc(F)cc3)C(C(=O)O)=C[C@H]2CC2CCCC2)cc1,3056,.,-8.8,4.3,-0.5,-3.9
